# Source: ChEMBL document CHEMBL1961873, “Compounds: GSK PKIS; Assays: Nanosyn kinase panel” (2012)
# Legend:
# [1] = target: T1, Inhibitor of nuclear factor kappa-B kinase subunit epsilon (Homo sapiens) (UniProt Q14164); settings: at 1 µM;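 further: reported values are averaged percent inhibition figures against human IKKε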
# T1 sequence (whole entry): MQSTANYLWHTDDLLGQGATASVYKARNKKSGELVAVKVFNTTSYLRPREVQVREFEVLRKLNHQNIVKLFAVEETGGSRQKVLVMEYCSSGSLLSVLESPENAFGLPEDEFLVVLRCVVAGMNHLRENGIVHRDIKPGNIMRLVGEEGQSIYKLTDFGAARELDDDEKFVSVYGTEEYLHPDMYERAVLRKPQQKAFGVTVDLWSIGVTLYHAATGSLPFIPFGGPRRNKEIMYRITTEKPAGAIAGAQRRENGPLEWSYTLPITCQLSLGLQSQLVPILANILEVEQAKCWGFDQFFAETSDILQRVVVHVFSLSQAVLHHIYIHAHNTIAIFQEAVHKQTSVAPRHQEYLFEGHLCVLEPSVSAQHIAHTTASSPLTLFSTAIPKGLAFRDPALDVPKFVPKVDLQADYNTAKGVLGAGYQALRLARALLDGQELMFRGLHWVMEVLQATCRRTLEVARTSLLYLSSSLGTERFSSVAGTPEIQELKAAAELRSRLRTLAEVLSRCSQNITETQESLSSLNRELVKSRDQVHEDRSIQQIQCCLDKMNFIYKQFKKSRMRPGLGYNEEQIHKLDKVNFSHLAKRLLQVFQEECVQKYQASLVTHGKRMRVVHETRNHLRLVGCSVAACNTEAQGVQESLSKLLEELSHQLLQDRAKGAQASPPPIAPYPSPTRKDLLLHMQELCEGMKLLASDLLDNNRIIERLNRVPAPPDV
# [2] = target: T2, Serine/threonine-protein kinase Nek1 (Homo sapiens) (UniProt Q96PY6); settings: at 0.1 µM
# T2 sequence (whole entry): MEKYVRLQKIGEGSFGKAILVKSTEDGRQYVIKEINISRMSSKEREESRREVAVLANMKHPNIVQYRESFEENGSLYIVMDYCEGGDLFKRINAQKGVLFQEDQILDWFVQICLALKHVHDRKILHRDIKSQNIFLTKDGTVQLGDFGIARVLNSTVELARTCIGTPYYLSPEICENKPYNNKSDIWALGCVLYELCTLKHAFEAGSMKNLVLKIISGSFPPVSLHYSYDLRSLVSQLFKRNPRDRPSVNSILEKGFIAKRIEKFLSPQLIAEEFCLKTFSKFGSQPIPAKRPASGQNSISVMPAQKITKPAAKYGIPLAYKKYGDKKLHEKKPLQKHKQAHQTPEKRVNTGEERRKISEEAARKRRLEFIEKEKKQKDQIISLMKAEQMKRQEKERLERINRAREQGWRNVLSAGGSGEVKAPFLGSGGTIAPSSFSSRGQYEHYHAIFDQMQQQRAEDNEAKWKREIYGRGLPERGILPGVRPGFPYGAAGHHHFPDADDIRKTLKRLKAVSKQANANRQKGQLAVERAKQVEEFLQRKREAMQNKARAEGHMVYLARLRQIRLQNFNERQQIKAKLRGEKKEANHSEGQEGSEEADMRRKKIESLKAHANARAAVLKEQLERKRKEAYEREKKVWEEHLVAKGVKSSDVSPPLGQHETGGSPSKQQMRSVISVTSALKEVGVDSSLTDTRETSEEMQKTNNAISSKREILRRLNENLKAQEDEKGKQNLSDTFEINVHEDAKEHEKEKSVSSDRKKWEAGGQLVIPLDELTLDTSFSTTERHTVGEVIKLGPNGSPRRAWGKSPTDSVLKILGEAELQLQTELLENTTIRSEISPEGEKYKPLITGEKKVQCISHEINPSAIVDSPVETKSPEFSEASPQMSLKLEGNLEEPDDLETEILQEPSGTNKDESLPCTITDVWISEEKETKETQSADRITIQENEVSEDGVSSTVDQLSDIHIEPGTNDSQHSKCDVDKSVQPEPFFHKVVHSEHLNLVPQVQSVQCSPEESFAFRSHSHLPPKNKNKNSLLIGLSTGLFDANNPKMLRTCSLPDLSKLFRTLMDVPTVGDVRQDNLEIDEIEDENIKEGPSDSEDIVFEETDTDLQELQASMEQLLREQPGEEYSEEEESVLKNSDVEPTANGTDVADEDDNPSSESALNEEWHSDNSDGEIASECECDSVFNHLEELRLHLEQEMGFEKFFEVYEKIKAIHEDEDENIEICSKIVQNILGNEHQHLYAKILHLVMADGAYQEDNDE
# [3] = target: T2, Serine/threonine-protein kinase Nek1 (Homo sapiens); settings: at 1 µM
# [4] = target: T3, Serine/threonine-protein kinase Nek2 (Homo sapiens) (UniProt P51955); settings: at 0.1 µM
# T3 sequence (whole entry): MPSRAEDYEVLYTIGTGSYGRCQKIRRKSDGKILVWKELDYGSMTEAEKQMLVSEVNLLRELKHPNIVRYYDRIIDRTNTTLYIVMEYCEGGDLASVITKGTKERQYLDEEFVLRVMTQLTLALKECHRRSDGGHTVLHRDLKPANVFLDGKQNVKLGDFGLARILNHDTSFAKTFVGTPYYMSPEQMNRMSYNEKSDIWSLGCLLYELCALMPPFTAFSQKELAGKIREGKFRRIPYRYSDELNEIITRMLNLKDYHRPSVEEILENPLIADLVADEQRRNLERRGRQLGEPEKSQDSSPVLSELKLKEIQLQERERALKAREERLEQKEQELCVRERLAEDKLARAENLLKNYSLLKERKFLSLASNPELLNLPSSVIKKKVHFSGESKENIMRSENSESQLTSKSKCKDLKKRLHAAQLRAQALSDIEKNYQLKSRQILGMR
# [5] = target: T3, Serine/threonine-protein kinase Nek2 (Homo sapiens); settings: at 1 µM
# [6] = target: Serine/threonine-protein kinase Nek6 (Homo sapiens) (UniProt Q9HC98); settings: at 0.1 µM
# Serine/threonine-protein kinase Nek6 (Homo sapiens), sequence (Q9HC98 whole entry): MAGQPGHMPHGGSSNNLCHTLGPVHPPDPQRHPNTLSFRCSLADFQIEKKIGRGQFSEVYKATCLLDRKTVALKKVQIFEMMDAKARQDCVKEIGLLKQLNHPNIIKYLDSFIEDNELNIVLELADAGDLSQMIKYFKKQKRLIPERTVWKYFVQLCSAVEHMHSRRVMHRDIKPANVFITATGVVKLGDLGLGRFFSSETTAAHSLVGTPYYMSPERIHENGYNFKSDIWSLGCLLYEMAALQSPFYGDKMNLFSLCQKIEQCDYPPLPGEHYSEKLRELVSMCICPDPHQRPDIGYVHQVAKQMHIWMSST
# [7] = target: Serine/threonine-protein kinase Nek6 (Homo sapiens) (UniProt Q9HC98); settings: at 1 µM
# [8] = target: Serine/threonine-protein kinase Nek7 (Homo sapiens) (UniProt Q8TDX7); settings: at 0.1 µM
# Serine/threonine-protein kinase Nek7 (Homo sapiens), sequence (Q8TDX7 whole entry, looked up): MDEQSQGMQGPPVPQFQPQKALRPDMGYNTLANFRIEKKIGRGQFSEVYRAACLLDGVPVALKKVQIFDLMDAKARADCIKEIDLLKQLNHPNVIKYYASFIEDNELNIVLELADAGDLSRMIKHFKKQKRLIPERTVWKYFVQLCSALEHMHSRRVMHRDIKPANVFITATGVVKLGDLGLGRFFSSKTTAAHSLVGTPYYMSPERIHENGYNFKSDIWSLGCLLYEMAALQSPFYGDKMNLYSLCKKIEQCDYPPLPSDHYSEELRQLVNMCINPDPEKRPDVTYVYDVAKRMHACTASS
# [9] = target: Serine/threonine-protein kinase Nek7 (Homo sapiens) (UniProt Q8TDX7); settings: at 1 µM
# [10] = target: T4, Serine/threonine-protein kinase Nek9 (Homo sapiens) (UniProt Q8TD19); settings: at 0.1 µM;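 further: reported value is the mean percent inhibition of NEK9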
# T4 sequence (whole entry): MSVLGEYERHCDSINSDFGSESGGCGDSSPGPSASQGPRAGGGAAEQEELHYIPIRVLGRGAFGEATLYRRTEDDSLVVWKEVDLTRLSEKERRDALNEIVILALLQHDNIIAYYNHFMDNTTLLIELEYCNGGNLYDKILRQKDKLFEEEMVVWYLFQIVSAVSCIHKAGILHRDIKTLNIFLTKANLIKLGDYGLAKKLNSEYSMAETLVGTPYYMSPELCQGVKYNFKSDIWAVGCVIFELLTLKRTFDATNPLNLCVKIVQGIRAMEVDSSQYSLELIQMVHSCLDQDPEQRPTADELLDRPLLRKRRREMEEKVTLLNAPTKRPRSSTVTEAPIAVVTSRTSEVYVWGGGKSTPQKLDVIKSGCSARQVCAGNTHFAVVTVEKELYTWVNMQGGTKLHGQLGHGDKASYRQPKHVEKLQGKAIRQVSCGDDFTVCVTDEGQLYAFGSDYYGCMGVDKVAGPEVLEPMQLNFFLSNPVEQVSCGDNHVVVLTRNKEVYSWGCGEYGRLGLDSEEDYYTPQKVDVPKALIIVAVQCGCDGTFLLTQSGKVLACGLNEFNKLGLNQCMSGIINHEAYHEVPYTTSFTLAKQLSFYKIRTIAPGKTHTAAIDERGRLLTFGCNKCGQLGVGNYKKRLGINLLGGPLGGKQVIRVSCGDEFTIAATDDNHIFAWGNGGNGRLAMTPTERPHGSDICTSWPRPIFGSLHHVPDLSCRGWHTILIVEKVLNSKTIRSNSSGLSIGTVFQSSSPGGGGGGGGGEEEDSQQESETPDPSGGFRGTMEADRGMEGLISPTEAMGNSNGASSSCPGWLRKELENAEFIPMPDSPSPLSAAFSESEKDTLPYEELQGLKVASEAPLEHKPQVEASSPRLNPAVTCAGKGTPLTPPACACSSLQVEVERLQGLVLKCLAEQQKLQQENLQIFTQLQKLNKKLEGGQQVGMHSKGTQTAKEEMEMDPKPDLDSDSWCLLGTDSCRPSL
compound,measurement,setting,value
NC(=O)c1ccc(Oc2nccc(-c3c(-c4ccc(F)cc4)ncn3C3CCNCC3)n2)cc1,inhibition,[1],7.38%
same,inhibition,[2],4.02%
same,inhibition,[3],5.01%
same,inhibition,[4],6.78%
same,inhibition,[5],5.63%
same,inhibition,[6],1.6%
same,inhibition,[7],1.67%
same,inhibition,[8],3.46%
same,inhibition,[9],9.69%
same,inhibition,[10],6.05%
